ChEMBL document CHEMBL4888484, “Replenishing the malaria drug discovery pipeline: Screening and hit evaluation of the MMV Hit Generation Library 1 (HGL1) against asexual blood stage Plasmodium falciparum ,using a nano luciferase reporter read-out” (2022)
Screen size: about 4,800 compounds; about 420 (8.8%) showed an effect of 50% or more. Only a selection was taken, and strong results are over-represented in it overall.

What follows are compounds tested on Plasmodium falciparum (assay: Confirmatory screen in NF54 nanoGlo assay, in single point, at 2uM, 72h). Conditions: timepoint 72 hour.
Format: functional, Erythrocyte
With CCCC(=O)N(C1=CC2CCC(C1)N2C)c1ccccc1 (configuration not stated) the “% Inhibition” value was 1%.
With COC(=O)[C@H]1CN(Cc2noc(C)n2)C[C@@H]1c1ccc(F)cc1F the “% Inhibition” value was -20%.
For Cn1cc(/C=C2\CC3C4CCC5CCCCC5(C)C4CCC3(C)C2O)cn1 (configuration not stated), the “% Inhibition” value was 0%.
In the case of CC(Cc1ccccc1)NC1CN2CCC1CC2 (configuration not stated), the “% Inhibition” value is reported as 1%.
In the case of COc1ccc(-c2cc([C@H]3CN4CC[C@H]3C[C@@H]4CNC(=O)C3CCCCC3)n(C)n2)cc1OC, the “% Inhibition” value is reported as -9%.
With O=C1O[C@@H]2CCN(Cc3ccccc3)[C@H]1C2 the “% Inhibition” value was -15%.
CN(C)S(=O)(=O)Nc1cccc(OC(=O)N2CCOCC2)c1 was tested, and the “% Inhibition” value was -10%.
With CC[C@H]1C[N@@]2CC[C@H]1C[C@@H]2COC(=O)Nc1ccc(C(C)(C)C)cc1 the “% Inhibition” value was 4%.
In the case of CN(C)C(=O)CCCn1ccc(NC(=O)C2C(C)(C)C2(C)C)n1, the “% Inhibition” value is reported as -18%.
For COc1cc(OCC(=O)N2CCN([C@@H](C)Cc3ccccc3)CC2)cc(OC)c1OC, the “% Inhibition” value was 8%.
Cc1cc(C(=O)NC2CC(C)n3ccnc32)nn1C(C)C (configuration not stated) was tested, and the “% Inhibition” value was 58%.
With CC(=O)N1N=C(c2cccnc2)O[C@H]1c1ccc(F)cc1 the “% Inhibition” value was -10%.
O=S(=O)(NC12CCCC1CNC2)c1onc(C2CC2)c1Cl (configuration not stated) was tested, and the “% Inhibition” value was 95%.
For CN1CCN(CCO[C@@H](c2cccc(Cl)c2)c2ccccc2Cl)CC1, the “% Inhibition” value was 0%.
In the case of Cc1cc(=O)c(OCC(=O)N2CCN([C@@H](c3ccccc3)c3ccc(Cl)cc3)CC2)c[nH]1, the “% Inhibition” value is reported as 63%.
For O=C(N1CCN(C(c2ccccc2)c2ccccc2)CC1)C(O)(c1ccccc1)c1ccccc1, the “% Inhibition” value was -4%.
For O=C(c1ccccc1)c1cc(Cl)ccc1NC(=O)[C@H]1CC(=O)N(c2ccc(F)cc2)C1, the “% Inhibition” value was 85%.
For CC[C@H]1C[N@@]2CC[C@H]1C[C@@H]2COC(=O)Nc1ccccc1, the “% Inhibition” value was 3%.
For CNc1snc(C)c1C(=O)N1CCC(C(=O)OC)(c2ccccc2)CC1, the “% Inhibition” value was -2%.
In the case of O=C1N(c2ccccc2)C(=O)C2(Cc3cc(C(F)(F)F)ccc3N3CCC(c4ccccc4)CC32)C(=O)N1c1ccccc1 (configuration not stated), the “% Inhibition” value is reported as 4%.
For Cc1cc(C(F)(F)F)c2c(C(N)=O)cn(C(C)(C)C)c2n1, the “% Inhibition” value was 2%.
COC(=O)C(O)(c1ccc2c(c1)C(O)(C(F)(F)F)C(=O)N2C(C)C)C(F)(F)F (configuration not stated) was tested, and the “% Inhibition” value was 8%.
Nc1ccc(N2CCN3CCC[C@H]3C2)cc1 was tested, and the “% Inhibition” value was 8%.
For CCC(CC)c1cc([C@H]2CN3CC[C@H]2C[C@@H]3CO)nc(-c2ccncc2)n1, the “% Inhibition” value was 26%.
For Clc1ccc(C2CC(c3cccnc3)Nc3nnnn32)cc1 (configuration not stated), the “% Inhibition” value was -10%.
O=C1CO[C@H]2CCN(Cc3cn4ccc(Br)cc4n3)C[C@@H]2N1 was tested, and the “% Inhibition” value was 1%.
In the case of O=C(NCc1cc(F)cc(F)c1)c1cn(Cc2ccc(F)cc2)nn1, the “% Inhibition” value is reported as -15%.
With COc1ccc(-c2ccccc2N2CCNCC2)c2ccc(C)nc12 the “% Inhibition” value was -4%.
With CC(C)c1nc(CC(=O)N2CCN(Cc3nnc4n3CCCCC4)CC2)cs1 the “% Inhibition” value was -12%.
With CCN(CC)CCC1C(=O)N(c2ccccc2)C(=O)N(c2ccccc2)C1=O the “% Inhibition” value was 4%.
With C=CCCC(CN1C[C@H]2CC=CC[C@H]2C1)Oc1ncc(F)cn1 (some centres not stated) the “% Inhibition” value was 77%.
For Cc1cccc(CN(C)C)c1OC(=O)N(C)C, the “% Inhibition” value was -9%.
Clc1cccc(CCN[C@H]2CCOC3(CCOCC3)C2)c1 was tested, and the “% Inhibition” value was 7%.
With O=c1c2cc(Cl)ccc2nc(-c2cccnc2)n1-c1ccc(Br)cc1 the “% Inhibition” value was 0%.
In the case of CN1CC[C@]2(CCN(c3ccnc4ccsc34)C2)C1, the “% Inhibition” value is reported as 99%.
With CC1CCNC(=O)C1NC(=O)Nc1ccc(C#N)c(C(F)(F)F)c1 (configuration not stated) the “% Inhibition” value was 8%.
For c1cc(N2CC[C@@]3(CCCNC3)C2)c2sccc2n1, the “% Inhibition” value was 99%.
With CC(C)N1CCN(c2nc3nc[nH]c(=O)c3s2)CC1 the “% Inhibition” value was 4%.
For CCOc1ccccc1N1C(=O)NC(=O)[C@@]2(Cc3cc(C)ccc3N(C)C2)C1=O, the “% Inhibition” value was -10%.
For COc1snc(C(Cl)(Cl)Cl)c1Cl, the “% Inhibition” value was -2%.
For C[N+]12CCC(CC1)[C@@H](C(O)(c1cccc(Cl)c1)c1cccc(Cl)c1)C2, the “% Inhibition” value was 24%.
In the case of CCC1(CC)C(=O)N(CN2CCCC2=O)C(=O)N(CN2CCCC2=O)C1=O, the “% Inhibition” value is reported as -17%.
CCCCC1(CCCC)C(=O)NC(=Nc2ccc(C)cc2)NC1=O was tested, and the “% Inhibition” value was -18%.
In the case of CC(=O)N(C1CCN(Cc2ccccc2)CC1)C1(C(=O)Nc2ccc3[nH]ccc3c2)CCN(C)CC1, the “% Inhibition” value is reported as 35%.
With FC1(F)C[C@@H](COc2cccnc2)N(C2CCCCC2)C1 the “% Inhibition” value was 3%.
CC1CCCCC1N1CCN(C(=O)COc2ccc(Br)cc2)CC1 (configuration not stated) was tested, and the “% Inhibition” value was 3%.
With Cc1ccc(C(O)(c2ccc(C)c(C)c2)[C@H]2C[N@]3CC[C@@H]2CC3)cc1C the “% Inhibition” value was 6%.
For O=C1N[C@](c2ccccc2)(C(F)(F)F)c2ccc3ccccc3c2O1, the “% Inhibition” value was 5%.
For Cn1nc(OC(=O)Nc2ccccc2)cc1C(F)(F)F, the “% Inhibition” value was 6%.
Cc1ccc(NC(=O)N2CCC(=O)CC2)cc1Br was tested, and the “% Inhibition” value was -4%.
With CCn1nccc1CNCCc1ccccc1 the “% Inhibition” value was 4%.
In the case of CCN1CCC[C@H](NC(C2CCC2)C2CCC2)C1, the “% Inhibition” value is reported as -3%.
In the case of CN1CCC2CCN(C(=O)c3cc(C4CC4)on3)C2C1 (configuration not stated), the “% Inhibition” value is reported as 2%.
In the case of O=C1C2CCN(CC2)[C@H]1Cc1ccc(Cl)cc1, the “% Inhibition” value is reported as 4%.
For CCCS(=O)(=O)NC[C@H]1C[C@@H]2CCN1C[C@@H]2c1cc(C(CC)CC)nc(-c2ccncc2)n1, the “% Inhibition” value was 18%.
Cc1ccc2c(c1)CCCN2C(=O)CN1CC=C(c2cnn(C)c2)CC1 was tested, and the “% Inhibition” value was 43%.
For COc1cccc(CNC(=O)N2CC[C@@H]3CCN(C)C[C@@H]32)n1, the “% Inhibition” value was -2%.
CCC(CC)c1cc([C@H]2CN3CC[C@H]2C[C@@H]3CNS(=O)(=O)Cc2ccccc2)nc(-c2ccncc2)n1 was tested, and the “% Inhibition” value was 63%.
For c1cc(-n2cnnn2)ccc1N[C@H]1CN2CCC1CC2, the “% Inhibition” value was -14%.
For Cc1nc(Cn2nc(C(C)(C)C)oc2=O)oc1C, the “% Inhibition” value was 0%.
For COc1cc(=O)c(C(=O)N2CCC3(CC2)OCCO3)nn1-c1ccc(C)cc1, the “% Inhibition” value was -5%.
With CC1CN2CCCC2CN1C(=O)c1cc(C2CC2)on1 (configuration not stated) the “% Inhibition” value was -17%.
